Gli-Sufu block: blocks Gli-Sufu signaling in a luciferase reporter. Sufu-KO-LIGHT fibroblasts, Gli luciferase reporter luminescence. inhibition, % at 5 µM. 340,000 tested, 0.74% active;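 active = inhibition above about 55%, limit read from the data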;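 also: 0% = DMSO-treated cells and 100% = wells with medium but no cells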
Mdm2-MdmX inh: human Mdm2/MdmX binding inhibition; SaOS-2 split-luciferase Mdm2/MdmX complementation, luminescence; inhibition, % at 8 µM; 330,000 tested, 3% active; AID 485346;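 active = inhibition of at least 50% at 8 µM in the primary screen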
Target sequence (O15151 whole entry, looked up): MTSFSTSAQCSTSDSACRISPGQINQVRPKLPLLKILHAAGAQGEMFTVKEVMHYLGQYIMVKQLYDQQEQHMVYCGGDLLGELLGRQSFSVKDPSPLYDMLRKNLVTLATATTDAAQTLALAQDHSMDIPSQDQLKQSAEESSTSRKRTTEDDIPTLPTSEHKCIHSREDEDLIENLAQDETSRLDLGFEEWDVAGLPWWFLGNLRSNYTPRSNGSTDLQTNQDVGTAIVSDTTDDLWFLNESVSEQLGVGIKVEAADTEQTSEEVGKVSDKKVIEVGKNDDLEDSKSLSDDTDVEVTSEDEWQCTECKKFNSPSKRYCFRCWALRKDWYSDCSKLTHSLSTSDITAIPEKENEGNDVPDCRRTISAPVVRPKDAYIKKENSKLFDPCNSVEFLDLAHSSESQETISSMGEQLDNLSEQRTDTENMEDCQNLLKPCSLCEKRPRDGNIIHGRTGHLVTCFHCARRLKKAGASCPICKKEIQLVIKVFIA
Target sequence (Q00987 whole entry, looked up): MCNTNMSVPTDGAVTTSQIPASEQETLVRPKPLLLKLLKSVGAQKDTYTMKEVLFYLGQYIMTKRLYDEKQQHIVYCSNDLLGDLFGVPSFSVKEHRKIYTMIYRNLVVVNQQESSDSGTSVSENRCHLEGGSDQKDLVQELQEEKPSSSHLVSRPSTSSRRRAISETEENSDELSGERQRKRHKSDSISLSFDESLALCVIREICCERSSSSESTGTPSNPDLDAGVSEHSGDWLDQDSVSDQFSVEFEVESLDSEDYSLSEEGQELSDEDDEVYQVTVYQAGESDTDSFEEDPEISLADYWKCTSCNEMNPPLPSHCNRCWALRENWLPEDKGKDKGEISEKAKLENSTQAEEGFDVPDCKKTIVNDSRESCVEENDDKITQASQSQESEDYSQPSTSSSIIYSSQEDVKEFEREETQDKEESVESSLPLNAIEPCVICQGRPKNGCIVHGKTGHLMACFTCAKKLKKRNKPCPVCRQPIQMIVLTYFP
Beta apoptosis: blocks beta cell apoptosis; INS-1E cytokine-induced death, ATP luminescence, 48 h; percent of positive-control rescue, neutral wells zero; protection from apoptosis, % (no concentration beside the values); 300,000 tested, 0.8% active; AID 435005;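 active = Every replicate reaches about 75%, or at least half do and their mean reaches it too, limit read from the data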;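 also: 0% = cytokine-treated negative control wells and 100% = positive control rescue; higher means more ATP so stronger rescue from cytokine killing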
697 NFkB inh: lowers PMA/ionomycin-induced NF-kB signal in 697 B cells; 697 B-cell NF-kB luciferase reporter, 16 h; inhibition, % at 4 µM; 330,000 tested, 0.33% active; AID 435022; in the data active = inhibition above about 35%
Jurkat NFkB inh: lowers PMA/ionomycin-induced NF-kB signal in Jurkat cells; 330,000 tested, 0.53% active; inhibition, % at 4 µM; PMA/ionomycin-induced NF-kB luciferase reporter, luminescence; AID 435003; in the data active = inhibition above about 50%
Mdm2-MdmX conf: human Mdm2/MdmX binding inhibition, confirmed; inhibition, % at 8 µM; luminescent assay; 10,000 tested, 55% active; shares compounds with Mdm2-MdmX inh; AID 489028; in the data active = inhibition above about 40%
FLuc counter: inhibits full-length luciferase, flagging false Mdm2/MdmX hits; shares compounds with Mdm2-MdmX inh; SaOS-2 full-length luciferase counterscreen, luminescence; inhibition, % at 8 µM; 6,200 tested, 77% active; AID 504607;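 active = mean inhibition at 8 µM reaching about 37%, which flags the compound as non-specific, limit read from the data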;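 also: p53-null SaOS-2 cells with luciferase driven by a doxycycline-inducible promoter; compound on cells about two nights before reading with doxycycline added after day one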
* = called active by the depositor; . = no result shown. Shown are actives, neighbours in structure and some others; about 4% of the full set was active somewhere.

SMILES	Gli-Sufu block	Mdm2-MdmX inh	Beta apoptosis	697 NFkB inh	Jurkat NFkB inh	Mdm2-MdmX conf	FLuc counter
Cc1ccc(C)c(N2CCN(C(=O)c3ccc(CS(=O)Cc4cccc(Cl)c4)o3)CC2)c1 (centres undefined)	-14	26	-1	-19	-13	.	.
CCCc1cc(C(=O)Nc2cccnc2Cl)no1	-11	-19	-9	9	-17	.	.
CS(=O)(=O)N(CC(=O)Nc1ccc(CC#N)cc1)c1ccc(C23CC4CC(CC(C4)C2)C3)cc1	-21	64*	88*	-14	-1	-5	.
N/C(=N\OC(=O)c1ccccc1Cl)c1ccncc1	-52	-156	-3	-87	-92	.	.
Cc1ccn2c(Nc3ccccc3C)c(-c3ccncc3)nc2c1	-2	59*	-46	-21	-3	34	.
COc1ccc(NC(=O)c2cc(-c3ccccn3)nc3c(C)cc(C)cc23)c(C)c1	9	77*	-3	-20	4	47*	104*
Cc1ccc(S(=O)(=O)c2nc(S(=O)(=O)c3ccccc3)sc2N2CCN(C)CC2)cc1	20	61*	.	-1	20	47*	24
COc1c(C)cccc1C(=O)Nc1ccc(N2CCN(C(=O)c3ccccc3C)CC2)cc1	0	47	-7	-22	32	.	.
CCOc1ccc(NC(=O)COc2ccc3c(c2)CCC3)cc1OC	-10	-13	2	18	-3	.	.
Cc1ccc(-n2nnnc2SC(C(=O)c2c[nH]c3ccccc23)c2ccccc2)cc1 (centres undefined)	-5	60*	1	8	7	65*	56*
Cc1cccc(C(=O)Nc2nc(C)c(C(=O)Nc3ccc4c(c3)CCC4)s2)c1	-31	58*	.	-114	-3	43*	53*
CC(C)[C@H](N)c1nnc(SCc2ccc(Cl)cc2)o1	3	17	-6	-11	-7	.	.
COc1ccc(CCC(=O)NCC(c2ccco2)N2CCc3ccccc32)cc1 (centres undefined)	0	21	1	-18	5	.	.
CC(=O)Nc1ccc(N=Cc2c(O)c(C(=O)Nc3ccccc3)cc3ccccc23)cc1	-9	78*	12	-62	-1	37	104*
CC(C)C[C@H](NC(=O)c1nc[nH]c1C(=O)NCC(=O)OC(C)(C)C)C(=O)OCc1ccccc1	3	9	-2	-9	-9	.	.
COc1ccc(-c2ccc3c(c2)S(=O)(=O)c2cccc(C(=O)NCCOc4ccccc4Cl)c2C3=O)cc1OC	-3	95*	91*	2	-9	28	.
COC(=O)C1=C(C)NC(=O)NC1c1ccc2c(c1)OCO2 (centres undefined)	-1	27	1	13	-6	.	.
Cc1ccc2c(c1)C(O)(C1COC(C)(C)CC1=O)C(=O)N2C (centres undefined)	-10	9	-4	-4	-2	.	.
CN1C(C(=O)NCc2ccccc2)CC2Cn3c(nc4cc5ccccc5cc43)C21 (centres undefined)	-1	8	-11	5	6	.	.
CCN1C(=O)[C@H]2[C@@H](c3ccc(-c4cccc(Cl)c4)c(OC)c3)N[C@@](Cc3ccccc3)(C(=O)OC)[C@H]2C1=O	-7	52*	4	4	32	29	54*
CCOC(=O)c1cnc(N2CCN(C(=O)OCC)CC2)[nH]c1=O	-17	0	-2	9	0	.	.
Oc1ccccc1/C=N/[n+]1ccccc1	35	53*	2	-96	-42	53*	121*
Nc1nc(/C=C/c2ccc(F)cc2)nc(-c2ccccc2O)n1	1	19	15	11	-6	.	.
Cc1cc(C(=O)COC(=O)c2cccc(NS(C)(=O)=O)c2)c(C)n1CC1CCCO1 (centres undefined)	6	70*	-1	-35	-42	74*	97*
CCOC(=O)N1CCN(C(=O)CSc2ccc3nnc(-c4ccccn4)n3n2)CC1	10	15	-7	28	9	.	.
O=C(NC1CCCCC1)C(c1cccnc1)N(C(=O)CCl)c1cccc(Cl)c1 (centres undefined)	0	100*	0	-145	-29	100*	53*
COC(=O)c1ccc2c(c1)C(C)(C)C(/C=C/c1ccccc1O)=[N+]2C	65*	71*	1	-34	32	100*	52*
COc1cccc(-c2ccc(C#N)c(SCC(=O)NCCc3cccc(Cl)c3)n2)c1	13	55*	-1	-10	9	12	.
COC(=O)c1ccc(C(NC(=O)OCc2ccccc2)/C(F)=C/[C@@H](C)C(=O)NCc2ccc(OC)c(OC)c2)cc1 (some centres undefined)	-7	89*	4	2	-14	5	.

High-throughput results as filed in PubChem BioAssay.
